Screens from PubChem.
Compounds with a hit are over-represented: about 5.4% of the library has one in this group of screens.
SKKanGAS inh – S. pyogenes SKKanGAS growth inhibitors in kanamycin, primary screen, streptokinase expression inhibitor project, SKKanGAS strain, BacTiter-Glo luminescence | hit rate 1.3% among 300,000 | 6 h | inhibition, % at 7.5 µM | AID 1662, 2009;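 active = mean replicate score, as percent of positive control median, at least 50; inconclusive = mean below 50 but one replicate at or above 50; inactive = mean and every replicate below 50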;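 note: strain carries kanamycin resistance gene driven by streptokinase promoter and grows in 40 µg/ml kanamycin; loss of luminescence reflects streptokinase promoter inhibition or plain growth inhibition; 0% = median of DMSO wells and 100% = positive control at its reference dose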
Beta cell apopt – inhibitors of cytokine-induced beta cell apoptosis, primary screen, luminescence; protection from apoptosis, % (test concentration not listed); INS-1E cytokine-induced death, ATP luminescence, 48 h; percent of positive-control rescue, neutral wells zero; AID 435005, 2010; hit rate 0.8% among 300,000;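 active = Every replicate reaches about 75%, or at least half do and their mean reaches it too, limit read from the data; inconclusive = At least half of replicates reach the limit but their mean does not; inactive = Under half of replicates reach the limit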;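 note: 0% = cytokine-treated negative control wells and 100% = positive control rescue; higher means more ATP so stronger rescue from cytokine killing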
MPTP block – mitochondrial permeability transition pore inhibitors, primary screen, biochemical, isolated mouse mitochondria, absorbance; Ca2+ swelling absorbance, 30 min; inhibition, % at 10 µM; hit rate 1.4% among 360,000;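 active = inhibition of 50% or more, scaled per plate between neutral and stimulator controls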;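 note: 0% = DMSO wells given calcium and 100% = 1 mM EGTA wells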
CSC inhib – cancer stem cell viability inhibitors, primary screen, luminescence; hit rate 1.1% among 300,000; inhibition, % at 7.5 µM; cancer stem cell-like cells viability; in the data active = inhibition above about 75%; inconclusive = no clear call, values can overlap the other calls; tested in HMLE shEcad cells
Mdm2 MdmX PPI – inhibitors of human Mdm2-MdmX association, primary screen, cell-based, luminescence, split luciferase, SaOS-2, uHTS; Protein Mdm4 (Homo sapiens) + E3 ubiquitin-protein ligase Mdm2 (Homo sapiens), …; AID 485346, 2010; hit rate 3% among 330,000; SaOS-2 split-luciferase Mdm2/MdmX complementation; inhibition, % at 8 µM;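 active = inhibition of at least 50% at 8 µM in the primary screen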
Target sequence (O15151 whole entry, looked up): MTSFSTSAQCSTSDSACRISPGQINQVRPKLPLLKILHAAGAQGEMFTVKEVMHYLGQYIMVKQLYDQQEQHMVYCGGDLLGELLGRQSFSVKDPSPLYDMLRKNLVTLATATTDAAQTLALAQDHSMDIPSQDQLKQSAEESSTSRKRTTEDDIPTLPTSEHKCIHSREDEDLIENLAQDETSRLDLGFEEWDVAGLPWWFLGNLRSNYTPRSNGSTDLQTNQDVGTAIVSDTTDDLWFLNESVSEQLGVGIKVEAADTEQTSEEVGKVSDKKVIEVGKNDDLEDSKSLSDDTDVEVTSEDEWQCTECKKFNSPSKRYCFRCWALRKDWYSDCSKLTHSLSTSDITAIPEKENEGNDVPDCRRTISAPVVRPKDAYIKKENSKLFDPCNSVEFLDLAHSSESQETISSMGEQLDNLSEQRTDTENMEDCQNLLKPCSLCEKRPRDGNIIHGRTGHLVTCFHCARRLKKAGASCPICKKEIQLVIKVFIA
Target sequence (Q00987 whole entry, looked up): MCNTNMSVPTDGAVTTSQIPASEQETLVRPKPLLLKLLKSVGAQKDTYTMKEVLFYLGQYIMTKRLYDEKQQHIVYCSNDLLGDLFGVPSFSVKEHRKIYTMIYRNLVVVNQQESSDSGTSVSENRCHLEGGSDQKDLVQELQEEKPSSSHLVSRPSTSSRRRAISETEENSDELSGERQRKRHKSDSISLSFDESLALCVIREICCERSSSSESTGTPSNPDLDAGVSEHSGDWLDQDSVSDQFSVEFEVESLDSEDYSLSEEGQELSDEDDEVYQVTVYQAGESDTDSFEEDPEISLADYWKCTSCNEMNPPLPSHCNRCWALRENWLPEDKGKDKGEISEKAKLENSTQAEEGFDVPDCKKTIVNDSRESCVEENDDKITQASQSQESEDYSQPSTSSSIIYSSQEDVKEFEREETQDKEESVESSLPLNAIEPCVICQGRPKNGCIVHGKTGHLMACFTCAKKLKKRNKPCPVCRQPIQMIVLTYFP
Calb FLC – C. albicans growth inhibition with fluconazole, primary screen, CaCi-2 strain, Alamar Blue fluorescence. C. albicans CaCi-2 (fluconazole-resistant clinical isolate) + fluconazole, 48 h. hit rate 0.57% among 300,000. growth inhibition, % (no concentration beside the values). AID 1979, 2009;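 active = growth inhibition above about 58% in most replicates, limit read from the data, passing the limit was not always enough; inconclusive = exactly half the replicates above a set limit; inactive = most replicates below a set limit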;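 note: all wells also contain fluconazole at 8 µg/ml as a sub-toxic cotreatment; 0% = median of DMSO wells and 100% = median of geldanamycin control wells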
Mdm2 MdmX conf – Mdm2-MdmX complex disruptors, retested hits, confirmation, luminescence, single concentration; AID 489028, 2010; inhibition, % at 8 µM; shares compounds with Mdm2 MdmX PPI; Mdm2-MdmX binding, luminescent assay; hit rate 55% among 10,000; in the data active = inhibition above about 40%
Full FLuc ctr – full-length luciferase signal inhibition, confirmation, counter-screen for Mdm2/MdmX interaction inhibitor project, cell-based, single concentration, SaOS-2. inhibition, % at 8 µM. shares compounds with Mdm2 MdmX PPI. SaOS-2 full-length luciferase counterscreen, luminescence. hit rate 77% among 6,200;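 active = mean inhibition at 8 µM reaching about 37%, which flags the compound as non-specific, limit read from the data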;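 note: p53-null SaOS-2 cells with luciferase driven by a doxycycline-inducible promoter; compound on cells about two nights before reading with doxycycline added after day one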
Active calls of the source: *; ? = inconclusive; · = not tested or not shown.

SMILES | SKKanGAS inh | Beta cell apopt | MPTP block | CSC inhib | Mdm2 MdmX PPI | Calb FLC | Mdm2 MdmX conf | Full FLuc ctr
COc1ccc(Br)c(C(=O)Nc2nc3ccccc3[nH]2)c1 | 1.5 | 5.6 | -1.3 | 0.0 | 4.0 | 3.0 | · | ·
CCOc1cc(/C=N/NC(=O)Cn2nc([N+](=O)[O-])cc2C)cc(Br)c1OCc1ccccc1C | 26.1 | 6.8 | 14.7 | -9.3 | 52.2* | 13.6 | 46.9* | 87.0*
Cc1ccccc1NC(=O)COC(=O)c1ccc(S(C)(=O)=O)c([N+](=O)[O-])c1 | 3.4 | -19.2 | 0.8 | -8.0 | 55.5* | ? | 32.6 | ·
COc1ccc(-n2c(SCC(=O)Nc3ncc(Cl)cc3Cl)nc3ccccc32)cc1 | 26.2 | 21.1 | · | 44.1 | 90.7* | -15.9 | 74.2* | 29.2
Cc1ccc(N(CC(=O)Nc2cc(Cl)ccc2Oc2ccccc2)S(C)(=O)=O)cc1C | 22.5 | -2.0 | 0.9 | 10.8 | 52.2* | -4.0 | 2.0 | ·
Cc1ccc(NS(=O)(=O)c2ccc(Br)cc2)nc1 | -7.9 | -9.2 | 0.1 | -2.2 | 2.9 | 24.1 | · | ·
CCN1CCN(Cc2ccc(NC(=O)c3cc(NC(=O)C4=NN(c5ccccc5)C(=O)C4)cc(OC)c3)cc2C(F)(F)F)CC1 | 3.1 | -8.1 | -0.1 | 8.5 | -36.8 | 15.0 | · | ·
O=C(CSc1nccc(=O)[nH]1)Nc1cc(C(F)(F)F)ccc1N1CCOCC1 | 2.7 | -1.5 | -0.6 | -6.2 | -7.2 | -19.1 | · | ·
COc1ccccc1NS(=O)(=O)c1cc(NC(=O)c2cccs2)ccc1N1CCCC1 | 8.7 | 38.3 | 5.9 | 4.6 | -7.2 | 5.9 | · | ·
O=C(COC(=O)/C=C/c1ccc(C(F)(F)F)cc1)NCc1ccco1 | -5.2 | -6.2 | -1.3 | · | 11.6 | 26.7 | · | ·
O=C(CSc1nnc(-c2ccccn2)o1)Nc1ccccc1F | -0.9 | -6.5 | 2.0 | 1.9 | -27.8 | 6.9 | · | ·
CCC/C(C)=N/NC(=O)c1ccccc1O | -2.1 | -2.1 | -0.2 | -13.8 | 14.4 | -6.0 | · | ·
CCn1c(=O)cc(SCC(=O)Nc2cc(OC)c(OC)c(OC)c2)c2ccccc21 | -0.8 | -4.0 | 4.5 | 8.0 | 52.5* | 2.5 | 18.8 | ·
O=c1[nH]c(N/N=C/c2cc3c(cc2[N+](=O)[O-])OCO3)nc2ccccc12 | 7.9 | -5.2 | 2.1 | -18.6 | 64.0* | 4.8 | 6.0 | ·
COc1ccc(CN2C(=O)COc3ccccc3C2c2nc3ccccc3[nH]2)cc1 (stereo unspecified) | · | · | -1.7 | · | · | · | · | ·
O=C1CC(/C=C/c2ccc([N+](=O)[O-])cc2)=Nc2ccccc2N1 | -4.3 | 3.9 | 2.1 | 2.8 | 52.9* | 9.0 | 34.6 | 60.6*
CCn1c(=O)cc(SCC(=O)Nc2ccc3c(c2)OCCO3)c2ccccc21 | 1.2 | 5.9 | -3.3 | -0.5 | 17.2 | -19.5 | · | ·
CC(CCc1ccccc1)NC(=O)COC(=O)c1ccc(S(C)(=O)=O)c([N+](=O)[O-])c1 (stereo unspecified) | 0.8 | -46.0 | 0.1 | 23.4 | 81.3* | -23.9 | 82.9* | 55.0*
COc1ccc(NC(=O)C(NC(=O)Cc2cccs2)c2ccccc2)cc1 (stereo unspecified) | 4.2 | -8.0 | 0.2 | -1.1 | -0.9 | -0.7 | · | ·
Cc1ccc2nc(Cl)c(/C=N/NC(=O)[C@H]3C[C@@H]3c3ccccc3)cc2c1 | 18.2 | 4.7 | 13.9 | 7.5 | 5.3 | -1.7 | · | ·
CN(CC(=O)Nc1cccc(F)c1)C(=O)c1cn(-c2ccccc2)nc1-c1ccc(F)cc1 | · | 1.5 | 0.3 | 69.2 | 27.7 | · | · | ·
O=C(N/N=C/c1ccc(OCc2ccc(F)cc2)cc1)c1ccccc1 | -5.1 | -3.6 | -0.1 | 4.0 | 21.7 | -33.0 | · | ·
O=C1ON=C(c2ccccc2)/C1=C/c1ccc(O)c(O)c1 | 6.4 | -5.9 | 5.6 | 5.3 | 11.2 | 2.2 | · | ·
Oc1ccccc1C=NC(c1ccccc1)C(O)c1ccccc1 (stereo unspecified) | -1.2 | -6.6 | 2.9 | -11.9 | -2.5 | -30.2 | · | ·
Cc1ccnc(N(C(=O)Nc2ccccc2)C2=NCC(C)(C)S2)c1 | 0.0 | -3.9 | -1.5 | 7.1 | -58.4 | -1.6 | · | ·
SMILES | SKKanGAS inh | Beta cell apopt | MPTP block | CSC inhib | Mdm2 MdmX PPI | Calb FLC | Mdm2 MdmX conf | Full FLuc ctr
CCCN1CCN(CCCNC(=O)c2ccc3c(Cl)c4c(nc3c2)CCCC4)CC1 | 5.2 | 12.0 | -1.4 | 11.7 | 70.0* | 5.0 | 39.1 | 54.6*
Cc1cc(NC(=O)COC(=O)c2ccccc2S(=O)(=O)N(C)c2ccccc2)no1 | -5.1 | -9.5 | 1.7 | 27.1 | 96.3* | -1.4 | 72.2* | 43.4*
Cc1nn(Cc2ccccc2Cl)c(C)c1C(=O)NCc1ccco1 | -5.4 | 1.2 | -3.3 | 7.3 | -37.4 | 4.4 | · | ·
Cc1ccccc1Cn1c(CN2CCN(c3ccc(F)cc3)CC2)nc2c1c(=O)n(C)c(=O)n2C | 3.6 | 8.1 | · | 58.2 | 62.1* | -1.1 | 27.6 | ·
CCNC(=S)NNC(=O)c1ccc(OC)cc1 | 0.0 | 0.9 | 0.5 | -10.7 | 2.3 | 35.3 | · | ·
CCN(CC)CCCNC(=O)c1ccc2c(Cl)c3c(nc2c1)CCCC3 | -1.4 | 3.2 | -0.1 | 49.8 | 84.1* | ? | 49.4* | 30.8
Cn1nnnc1Sc1ncnc2scc(-c3cccc(C(F)(F)F)c3)c12 | · | -1.8 | 0.3 | · | 100.4* | · | 99.4* | 53.4*
COc1ccc(NC(=S)NCCN2CCC(C)CC2)cc1Cl | 15.9 | -7.3 | 1.5 | 15.4 | -10.9 | -58.1 | · | ·
Cc1cnn(-c2cc(N/N=C/c3ccccc3)ncn2)c1 | -2.6 | 3.3 | 0.4 | -7.0 | 5.0 | -14.2 | · | ·
COc1ccccc1NC(=O)Nc1nc(CC(=O)NCc2ccccn2)cs1 | 15.9 | 1.6 | 0.6 | · | 17.2 | 0.1 | · | ·
CCC[C@@H](CNC)NC[C@H](Cc1ccccc1)NCCCCc1ccccc1 | 7.8 | 18.9 | 7.6 | 132.8* | 97.2* | -30.2 | 82.8* | 54.7*
O=C(Nc1cccc(Cl)c1)c1cc2c(=O)n3ccccc3nc2s1 | 1.1 | -6.2 | -3.5 | -20.6 | 55.6* | 0.7 | 18.1 | ·
Cc1nc(SC(C)C(=O)NCC2CCCO2)c2cc(-c3ccccc3)sc2n1 (stereo unspecified) | 7.5 | 1.3 | 1.0 | 48.5 | 97.3* | -6.7 | 95.9* | 54.8*
